High-throughput results deposited in PubChem by several laboratories.
KKLEB cytotox = counter-screen for CF NF-kB inhibitors: cytotoxicity; KKLEB CF airway cells viability, ATPlite luminescence, overnight; hits give low values; cells stimulated with P. aeruginosa culture filtrate; activity change (cytotoxicity), % at 5 µM; 360,000 compounds, 0.36% hits; AID 602141;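 active means corrected activity change at or below -50% at 5 µM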
CF NFkB block = blocks PAF-induced NF-kB reporter in cystic fibrosis cells; KKLEB NF-kB-GFP reporter, GFP fluorescence overnight; inhibition, % at 5 µM; 360,000 compounds, 0.86% hits; AID 588850;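 active means at least 50% inhibition at 5 µM, scaled per plate between neutral and stimulator controls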;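 further: PAF is a Pseudomonas aeruginosa culture filtrate used as stimulus; plate controls were PAF-stimulated DMSO wells for no effect and unstimulated DMSO wells for full effect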
HIF-2a inh = HIF-2a inhibition; 360,000 compounds, 0.72% hits; AID 624352; inhibition, % at 18.8 µM; 786-0 RCC cells HIF-2a reporter, luciferase luminescence, overnight;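 active means inhibition of the luminescence signal of 40% or more relative to plate controls, in a single-dose primary screen at 18.75 µM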
Peg3 prom inh-1 = reduces Peg3 promoter-driven luciferase expression in HeLa | HeLa PEG-Prom luciferase reporter, luminescence, overnight | inhibition, % at 20 µM | 360,000 compounds, 1.7% hits | AID 588405;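 active means inhibition of at least 50% at 20 µM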
MITF TRPM1 inh = inhibitors of MITF-driven TRPM1 promoter in melanoma cells; SK-MEL-5 TRPM1 promoter luciferase, 24 h; inhibition, % at 12.5 µM; 330,000 compounds, 0.83% hits;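 active means mean inhibition across replicates of 60% or more, whatever share of single replicates reaches that level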
ABHD5 PLIN5 PPI = inhibitors of human ABHD5-perilipin-5 interaction | Split G. princeps luciferase complementation, luminescence, 4 h | 360,000 compounds, 0.78% hits | inhibition, % at 4 µM | Q00G26+Q8WTS1;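 active means inhibition above the mean inhibition across every tested compound plus 3 SD, cut at about 22% in these data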;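 further: 0% = DMSO only wells and the 100% control is not disclosed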
Peg3 prom inh-2 = confirmation of Peg3 promoter inhibitors | shares compounds with Peg3 prom inh-1 | HeLa PEG-Prom luciferase reporter, luminescence, overnight | inhibition, % at 20 µM | 1,300 compounds, 84% hits;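 active means at 20 µM dose, 40% or more inhibition averaged across four replicates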
CF NFkB conf = confirmation of cystic fibrosis induced NF-kB inhibitors. 1,300 compounds, 64% hits. AID 602472. inhibition, % at 5 µM. KKLEB CF airway cells, PAF-induced NF-kB-GFP fluorescence, overnight. shares compounds with CF NFkB block; in the data active means inhibition above about 40%;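 further: stimulus PAF is a Pseudomonas aeruginosa filtrate and not platelet activating factor; plate controls were DMSO wells with stimulus for no effect and unstimulated DMSO wells for full effect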
ABHD5-PLIN5 conf = ABHD5-PLIN5 interaction inhibition, confirmed; shares compounds with ABHD5 PLIN5 PPI; biochemical ABHD5-PLIN5 interaction, luminescence; inhibition, % at 4 µM; 2,200 compounds, 67% hits; in the data active means inhibition above about 23%;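 further: 0% = DMSO vehicle wells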
HNF4 split-luc = active in HNF4 split-luciferase counter-screen for ABHD5-PLIN5 inhibitors; inhibition, % at 4 µM; AID 651674; shares compounds with ABHD5 PLIN5 PPI; 2,200 compounds, 77% hits; HNF4 dimerization, luminescence, biochemical;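 active means mean inhibition across replicate wells exceeding the computed hit threshold, cut at about 13% in these data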;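 further: light from luciferase halves that rejoin when HNF4 fusion proteins dimerize; 0% = DMSO only wells and the 100% control is not given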
Target sequence (P41235 whole entry, looked up, the tested form may be a part): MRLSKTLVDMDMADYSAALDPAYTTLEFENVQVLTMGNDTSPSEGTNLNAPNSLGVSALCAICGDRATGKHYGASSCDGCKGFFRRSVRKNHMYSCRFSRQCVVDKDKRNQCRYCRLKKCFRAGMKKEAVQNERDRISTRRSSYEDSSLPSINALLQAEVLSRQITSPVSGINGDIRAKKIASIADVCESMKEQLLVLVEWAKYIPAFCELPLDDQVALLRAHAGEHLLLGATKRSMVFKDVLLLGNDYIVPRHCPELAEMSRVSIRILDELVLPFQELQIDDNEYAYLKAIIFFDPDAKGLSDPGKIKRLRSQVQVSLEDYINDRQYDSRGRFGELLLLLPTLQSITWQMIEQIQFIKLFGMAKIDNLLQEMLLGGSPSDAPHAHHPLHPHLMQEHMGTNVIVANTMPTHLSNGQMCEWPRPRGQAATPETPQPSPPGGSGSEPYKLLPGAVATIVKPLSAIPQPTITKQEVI
Numbers without * were called inactive; · = not tested or not shown. This is a sample that favours compounds with a hit; in the whole collection about 3% have one here.

SMILES	KKLEB cytotox	CF NFkB block	HIF-2a inh	Peg3 prom inh-1	MITF TRPM1 inh	ABHD5 PLIN5 PPI	Peg3 prom inh-2	ABHD5-PLIN5 conf	HNF4 split-luc	others
O=C(NC1CCCC1)C(c1ccccc1F)N(C(=O)c1csnn1)c1ccccc1 (stereo not given)	1.0	2.9	5.7	12.9	3.3	0.2	·	·	·
CN(C)CCN(C(=O)c1ccc(S(=O)(=O)N2CCCC2)cc1)c1nc2ccc(Br)cc2s1	-1.4	8.2	-97.8	-99.5	-27.5	0.4	·	·	·
CC1CCCCN1S(=O)(=O)c1ccc(C(=O)N(CCCN(C)C)c2nc3ccc(Br)cc3s2)cc1 (stereo not given)	-27.2	7.5	-27.1	80.8*	94.5*	24.2*	93.0*	14.9	9.3
Cc1cc(C)c2c(c1)C(=O)/C(=C/c1ccc(C(=O)O)cc1)CC2	10.9	1.4	-119.6	-127.1	-19.6	13.7	·	·	·
COc1ccc(S(=O)(=O)N2CCSCC2)cc1C(N)=O	-2.2	-0.4	25.2	2.3	-2.1	-1.5	·	·	·
CCS(=O)(=O)N1CCC(C(=O)Nc2cc(C)ccc2O)CC1	2.5	-3.1	1.1	5.0	0.8	4.9	·	·	·
CCc1nc(Sc2nnnn2-c2ccccc2)c2c3c(sc2n1)CCCC3	-19.3	59.3*	34.4	59.8*	3.9	-5.6	60.6*	·	·	CF NFkB conf=28.4
C=CCN1C(=O)c2ccc(C(=O)N(CC)CC(=O)Nc3cc(Cl)ccc3C)cc2C1=O	-7.7	12.3	14.3	-11.7	-0.6	-1.1	·	·	·
Cc1cnc(NC(=O)C2CC(=O)N(c3cccc(Cl)c3)C2)s1 (stereo not given)	15.7	78.1*	-197.2	106.5*	-19.1	3.4	94.3*	·	·	CF NFkB conf=85.6*
Oc1ccccc1N=N/C(=N/Nc1ccccc1O)c1ccccc1	9.5	-3.8	12.9	-0.5	-2.8	5.2	·	·	·
Cc1cc(C)c(S(=O)(=O)NCc2csc(C)n2)c(C)c1	-7.5	13.0	9.4	0.3	-0.4	0.7	·	·	·
COc1cc(/C=C/[N+](=O)[O-])ccc1OC(=O)/C=C/c1ccc(F)cc1	-4.5	-30.0	7.6	103.2*	23.9	29.9*	51.8*	48.7*	73.3*
CC(C)N(Cc1nccn1C)C(=O)c1ccc2oc(Cc3ccccc3)nc2c1	-3.0	3.8	-42.0	-37.1	-8.5	0.6	·	·	·
O=C(NCCc1c[nH]c2ccccc12)C(=O)c1c[nH]c2ccccc12	-5.0	-12.0	-33.1	-23.9	-6.1	-0.4	·	·	·
CCc1c(C)[nH]n(-c2nc(-c3ccccc3)cs2)c1=O	17.7	-9.0	-73.5	-59.8	-14.6	-10.3	·	·	·
CN(C)CCCN(C(=O)c1ccc(S(=O)(=O)N(C)Cc2ccccc2)cc1)c1nc2cc3c(cc2s1)OCO3	-28.9	17.0	5.0	67.9*	85.1*	23.9*	89.2*	17.4	2.9
COc1ccccc1CNCC(O)Cn1c2ccccc2c2ccccc21 (stereo not given)	-17.6	25.2	23.3	110.8*	83.6*	35.1*	97.4*	9.3	-1.7
CC1=NN(c2ccccc2)C(=O)/C1=C/C=C/c1ccccc1	11.3	39.9	68.0*	112.5*	69.1*	25.4*	21.7	98.5*	90.4*
CCN(CC)c1ccc(C(=C2C=CC(=[N+](CC)CC)C=C2)c2ccccc2)cc1	-86.3*	85.0*	83.8*	95.9*	108.6*	97.8*	98.6*	102.5*	109.4*
COc1ccc2c(C#CCCO)c(-c3ccc(S(C)(=O)=O)cc3)sc2c1	-19.4	7.0	9.9	50.2*	-2.5	30.4*	42.2*	16.6	2.6
CCOC(=O)c1cc(NC(=O)c2ccc(C)cc2)c(=O)oc1C(F)(F)F	3.2	-15.8	-40.1	-19.3	-17.6	6.4	·	·	·
Cc1ccc(-n2cc(-c3ccccc3)c3c(N4CCOCC4)ncnc32)cc1	-16.8	84.5*	16.5	66.8*	1.2	2.3	62.5*	·	·	CF NFkB conf=87.1*
COc1ccc(C(=O)NCC(=O)OCC(=O)N2CC(C)OC(C)C2)cc1OC (stereo not given)	5.2	-3.2	-0.4	-17.2	-3.0	10.6	·	·	·
Cc1ccc(S(=O)(=O)N2CCC(C(=O)NCC(C)(C)N3CCOCC3)CC2)c(C)c1	9.8	17.7	1.7	9.8	4.6	-5.9	·	·	·
CS(=O)(=O)c1ccc2nc(NC(=O)CCS(=O)(=O)c3ccccc3)sc2c1	0.3	75.1*	19.0	71.2*	19.1	2.0	46.6*	·	·	CF NFkB conf=63.6*
SMILES	KKLEB cytotox	CF NFkB block	HIF-2a inh	Peg3 prom inh-1	MITF TRPM1 inh	ABHD5 PLIN5 PPI	Peg3 prom inh-2	ABHD5-PLIN5 conf	HNF4 split-luc	others
c1ccc(N2CCN(c3nc(NCc4ccco4)c4ccccc4n3)CC2)cc1	-11.6	-2.3	-69.2	-1.6	-26.9	1.3	·	·	·
CCCCCCCCOC(=O)c1cc([N+](=O)[O-])c(Sc2ncnc3nc[nH]c23)c([N+](=O)[O-])c1	-8.7	1.7	-53.3	82.7*	42.9	28.1*	72.7*	99.0*	89.9*
O=C(/C=C/c1ccc(Br)cc1)NC1CCCCCC1	4.4	-1.6	-161.9	-216.6	-71.9	2.1	·	·	·
COc1cc(CNC(C)(C)CO)cc(Br)c1OCc1ccc(Cl)cc1	-11.0	12.6	-18.2	80.7*	-12.7	28.0*	91.1*	13.1	0.1
COc1ccc(-c2oc3ccc(-c4cc(OC)c(OC)c(OC)c4)cc3c2C#Cc2ccccn2)cc1	3.5	72.1*	7.5	54.0*	6.3	3.2	51.4*	·	·	CF NFkB conf=28.1
COc1cc(CNCCN2CCOCC2)ccc1OCc1ccc(Cl)cc1Cl	-4.4	12.5	6.6	56.7*	-1.4	23.5*	79.0*	11.8	13.0*
O=C1C=CC(=O)N1c1ccc(-c2nc3ccccc3o2)cc1	-24.7	50.8*	-96.3	108.0*	·	8.2	97.3*	·	·	CF NFkB conf=10.3
COc1cc2c(cc1OC)CN(CC(=O)Nc1ccc(C)c(C)c1)CC2	-1.5	10.1	7.0	25.0	·	-5.7	·	·	·
